Assay results from the supplement of paper PMC11732987, “Enantioselective OTUD7B fragment discovery through chemoproteomics screening and high-throughput optimisation” (Communications Chemistry, 2025).
Unmarked numbers belong to inactive results.

Legend:
Test in all cases: log2 ratio of Biotin-Ahx-Ub-VS probe labelling (fragment/DMSO); higher = less target engagement (more negative = stronger competition), active = hit call of the paper (q ≤ 0.05, log2 ratio ≤ -1)
Details in all cases: compound concentration: 200 uM; treatment time: 3 h
ALG13 = molecular target: T1, ALG13 (UniProt Q9NP73)
T1 sequence (whole entry): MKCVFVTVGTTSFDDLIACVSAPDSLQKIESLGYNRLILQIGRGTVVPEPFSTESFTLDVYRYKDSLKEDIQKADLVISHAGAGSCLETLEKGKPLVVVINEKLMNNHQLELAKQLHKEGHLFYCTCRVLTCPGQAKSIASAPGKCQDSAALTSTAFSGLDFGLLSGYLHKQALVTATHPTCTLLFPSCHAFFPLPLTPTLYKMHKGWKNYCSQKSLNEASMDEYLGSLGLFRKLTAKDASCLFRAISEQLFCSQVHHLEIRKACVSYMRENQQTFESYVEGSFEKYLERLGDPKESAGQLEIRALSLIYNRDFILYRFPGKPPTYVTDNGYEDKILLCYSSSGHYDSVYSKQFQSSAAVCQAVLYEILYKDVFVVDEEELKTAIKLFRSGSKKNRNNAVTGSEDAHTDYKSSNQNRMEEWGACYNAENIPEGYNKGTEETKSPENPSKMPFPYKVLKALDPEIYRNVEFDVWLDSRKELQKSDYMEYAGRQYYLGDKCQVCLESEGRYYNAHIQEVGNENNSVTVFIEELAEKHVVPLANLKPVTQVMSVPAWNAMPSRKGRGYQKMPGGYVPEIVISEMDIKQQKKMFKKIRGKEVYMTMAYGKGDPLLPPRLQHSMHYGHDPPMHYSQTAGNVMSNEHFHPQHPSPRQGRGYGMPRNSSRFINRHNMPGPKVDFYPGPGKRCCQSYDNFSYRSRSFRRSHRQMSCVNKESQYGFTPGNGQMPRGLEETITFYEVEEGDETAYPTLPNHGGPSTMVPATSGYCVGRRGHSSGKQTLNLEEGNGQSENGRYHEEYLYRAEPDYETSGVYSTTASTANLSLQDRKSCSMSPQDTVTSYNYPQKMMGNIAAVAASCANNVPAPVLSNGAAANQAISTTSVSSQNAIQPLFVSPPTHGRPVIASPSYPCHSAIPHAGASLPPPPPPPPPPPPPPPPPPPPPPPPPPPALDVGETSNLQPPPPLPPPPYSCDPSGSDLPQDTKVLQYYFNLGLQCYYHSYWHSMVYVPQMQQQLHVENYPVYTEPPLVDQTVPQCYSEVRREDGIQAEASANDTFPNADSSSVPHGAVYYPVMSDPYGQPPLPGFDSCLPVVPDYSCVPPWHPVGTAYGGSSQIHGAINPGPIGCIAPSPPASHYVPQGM
Summary of the method: (§1)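 Fragment (200 µM) or vehicle was incubated for 3 h with triplicate HEK293T lysate samples of 495 µg, which were then treated with Biotin-Ahx-Ub-VS at 0.5 µM final for 1 h. Labelled DUBs were enriched on NeutrAvidin, digested with LysC and trypsin, and analysed by diaPASEF LC-MS/MS. Values are average log2 fragment/vehicle ratios from an unpaired t-test on global-median-normalised Spectronaut label-free quantities, using proteins with ≥2 unique peptides.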

ATXN3 = ATXN3 (UniProt P54252)
Summary of the method: as §1

BAP1 = molecular target: T2, BAP1 (UniProt Q92560)
T2 sequence (whole entry): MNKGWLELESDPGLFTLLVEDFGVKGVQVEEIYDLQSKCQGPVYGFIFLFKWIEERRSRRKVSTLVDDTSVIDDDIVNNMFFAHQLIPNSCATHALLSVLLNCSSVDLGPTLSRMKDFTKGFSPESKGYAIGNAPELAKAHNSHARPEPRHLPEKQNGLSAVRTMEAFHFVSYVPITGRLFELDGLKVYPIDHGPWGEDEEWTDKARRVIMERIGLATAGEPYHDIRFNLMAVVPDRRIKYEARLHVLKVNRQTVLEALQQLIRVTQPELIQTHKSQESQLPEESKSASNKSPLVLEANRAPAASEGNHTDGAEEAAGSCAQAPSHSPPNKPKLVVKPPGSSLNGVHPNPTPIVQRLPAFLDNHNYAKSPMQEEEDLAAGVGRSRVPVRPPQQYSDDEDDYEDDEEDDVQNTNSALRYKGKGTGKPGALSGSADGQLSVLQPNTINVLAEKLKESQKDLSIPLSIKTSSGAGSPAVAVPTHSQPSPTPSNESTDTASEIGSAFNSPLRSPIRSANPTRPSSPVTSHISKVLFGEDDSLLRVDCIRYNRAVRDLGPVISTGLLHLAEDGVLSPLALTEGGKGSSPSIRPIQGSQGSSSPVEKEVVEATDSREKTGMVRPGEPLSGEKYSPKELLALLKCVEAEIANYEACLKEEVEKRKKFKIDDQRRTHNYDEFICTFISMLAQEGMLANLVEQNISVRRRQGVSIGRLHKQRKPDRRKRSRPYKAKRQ
Summary of the method: as §1

EIF3F = EIF3F (UniProt O00303)
Summary of the method: as §1

EIF3H = EIF3H (UniProt O15372)
Summary of the method: as §1

FAM105A = molecular target: T3, FAM105A (UniProt Q9NUU6)
T3 sequence (whole entry): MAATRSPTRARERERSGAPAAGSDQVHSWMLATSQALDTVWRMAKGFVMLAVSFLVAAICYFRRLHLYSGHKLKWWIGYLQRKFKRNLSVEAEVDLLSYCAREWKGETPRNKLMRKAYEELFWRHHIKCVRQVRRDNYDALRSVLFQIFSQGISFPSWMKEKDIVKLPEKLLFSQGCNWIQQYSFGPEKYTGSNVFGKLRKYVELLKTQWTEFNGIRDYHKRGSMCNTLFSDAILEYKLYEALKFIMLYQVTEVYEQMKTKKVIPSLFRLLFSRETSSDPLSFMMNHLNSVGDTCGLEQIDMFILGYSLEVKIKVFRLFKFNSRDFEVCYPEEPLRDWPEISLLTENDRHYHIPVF
Summary of the method: as §1

OTUB1 = OTUB1 (UniProt Q96FW1)
Summary of the method: as §1

OTUD4 = molecular target: T4, OTUD4 (UniProt Q01804)
T4 sequence (whole entry): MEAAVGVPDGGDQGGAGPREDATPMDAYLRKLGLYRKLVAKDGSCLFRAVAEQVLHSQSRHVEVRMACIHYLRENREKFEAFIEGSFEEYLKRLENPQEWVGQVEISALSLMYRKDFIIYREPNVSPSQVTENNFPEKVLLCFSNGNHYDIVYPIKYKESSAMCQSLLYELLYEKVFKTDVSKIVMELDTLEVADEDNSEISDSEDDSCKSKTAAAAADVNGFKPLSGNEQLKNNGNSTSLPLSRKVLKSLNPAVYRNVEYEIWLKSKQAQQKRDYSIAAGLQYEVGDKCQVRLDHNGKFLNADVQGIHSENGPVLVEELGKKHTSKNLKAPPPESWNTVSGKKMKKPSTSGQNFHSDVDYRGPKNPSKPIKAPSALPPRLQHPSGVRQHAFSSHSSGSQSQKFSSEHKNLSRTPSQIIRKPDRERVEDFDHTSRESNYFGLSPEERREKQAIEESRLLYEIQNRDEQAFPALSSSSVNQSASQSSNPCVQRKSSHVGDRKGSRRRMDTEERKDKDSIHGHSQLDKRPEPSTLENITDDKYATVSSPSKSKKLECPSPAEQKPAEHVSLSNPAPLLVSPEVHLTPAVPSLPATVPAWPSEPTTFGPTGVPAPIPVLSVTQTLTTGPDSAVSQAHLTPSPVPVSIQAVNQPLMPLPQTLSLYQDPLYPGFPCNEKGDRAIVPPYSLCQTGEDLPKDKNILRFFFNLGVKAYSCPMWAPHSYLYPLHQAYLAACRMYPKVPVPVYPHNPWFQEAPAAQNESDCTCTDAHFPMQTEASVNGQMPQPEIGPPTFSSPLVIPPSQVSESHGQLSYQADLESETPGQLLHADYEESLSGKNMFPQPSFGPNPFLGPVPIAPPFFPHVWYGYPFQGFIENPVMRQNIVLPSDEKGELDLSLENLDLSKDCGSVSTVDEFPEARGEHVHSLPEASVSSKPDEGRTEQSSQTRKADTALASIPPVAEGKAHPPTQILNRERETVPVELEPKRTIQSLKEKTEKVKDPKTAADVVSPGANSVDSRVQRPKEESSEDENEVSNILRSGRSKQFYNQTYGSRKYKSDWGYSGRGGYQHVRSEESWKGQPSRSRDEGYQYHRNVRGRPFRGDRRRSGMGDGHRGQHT
Summary of the method: as §1

OTUD5 = molecular target: T5, OTUD5 (UniProt Q96G74)
T5 sequence (whole entry): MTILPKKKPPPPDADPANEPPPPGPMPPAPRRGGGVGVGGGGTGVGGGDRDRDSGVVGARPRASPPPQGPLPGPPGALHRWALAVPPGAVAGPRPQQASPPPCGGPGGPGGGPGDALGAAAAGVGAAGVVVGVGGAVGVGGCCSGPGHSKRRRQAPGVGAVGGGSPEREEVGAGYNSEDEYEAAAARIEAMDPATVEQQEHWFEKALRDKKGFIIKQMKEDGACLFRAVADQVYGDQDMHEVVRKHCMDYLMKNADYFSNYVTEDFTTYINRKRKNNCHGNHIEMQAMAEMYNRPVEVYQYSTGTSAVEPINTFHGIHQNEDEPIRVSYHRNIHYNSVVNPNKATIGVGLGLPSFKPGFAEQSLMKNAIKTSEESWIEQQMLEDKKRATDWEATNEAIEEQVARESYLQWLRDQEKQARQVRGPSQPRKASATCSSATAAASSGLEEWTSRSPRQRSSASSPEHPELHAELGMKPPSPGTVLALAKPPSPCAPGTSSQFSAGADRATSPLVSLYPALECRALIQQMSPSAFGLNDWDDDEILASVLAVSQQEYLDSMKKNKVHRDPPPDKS
Summary of the method: as §1

ATXN3, sequence (P54252 whole entry): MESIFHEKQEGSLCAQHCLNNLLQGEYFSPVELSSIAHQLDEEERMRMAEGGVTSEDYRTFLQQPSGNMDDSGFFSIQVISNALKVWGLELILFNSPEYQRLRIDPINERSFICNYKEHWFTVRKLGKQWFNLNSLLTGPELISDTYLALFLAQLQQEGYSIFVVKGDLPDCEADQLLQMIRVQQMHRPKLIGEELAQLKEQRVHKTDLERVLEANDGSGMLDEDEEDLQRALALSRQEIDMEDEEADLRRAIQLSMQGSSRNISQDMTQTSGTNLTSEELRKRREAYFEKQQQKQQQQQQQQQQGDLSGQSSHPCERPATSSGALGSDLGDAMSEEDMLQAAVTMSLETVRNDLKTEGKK
EIF3F, sequence (O00303 whole entry): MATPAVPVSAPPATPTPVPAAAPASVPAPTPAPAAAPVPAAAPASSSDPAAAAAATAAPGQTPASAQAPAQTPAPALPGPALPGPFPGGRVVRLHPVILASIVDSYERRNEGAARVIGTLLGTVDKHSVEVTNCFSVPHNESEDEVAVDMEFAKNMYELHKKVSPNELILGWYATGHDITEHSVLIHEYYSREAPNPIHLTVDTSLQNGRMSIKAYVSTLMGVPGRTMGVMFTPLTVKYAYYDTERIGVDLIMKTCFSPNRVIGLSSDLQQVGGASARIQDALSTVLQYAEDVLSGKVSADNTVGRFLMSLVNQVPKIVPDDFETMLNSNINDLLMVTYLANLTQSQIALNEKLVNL
OTUB1, sequence (Q96FW1 whole entry): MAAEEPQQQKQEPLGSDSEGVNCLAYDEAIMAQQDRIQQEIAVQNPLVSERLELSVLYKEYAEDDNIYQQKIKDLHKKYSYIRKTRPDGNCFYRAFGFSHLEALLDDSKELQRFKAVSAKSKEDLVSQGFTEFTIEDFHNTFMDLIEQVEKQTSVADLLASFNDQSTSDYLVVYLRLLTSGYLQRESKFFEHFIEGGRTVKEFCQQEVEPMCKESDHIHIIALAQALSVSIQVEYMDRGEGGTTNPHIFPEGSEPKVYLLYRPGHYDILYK
EIF3H, sequence (O15372 whole entry): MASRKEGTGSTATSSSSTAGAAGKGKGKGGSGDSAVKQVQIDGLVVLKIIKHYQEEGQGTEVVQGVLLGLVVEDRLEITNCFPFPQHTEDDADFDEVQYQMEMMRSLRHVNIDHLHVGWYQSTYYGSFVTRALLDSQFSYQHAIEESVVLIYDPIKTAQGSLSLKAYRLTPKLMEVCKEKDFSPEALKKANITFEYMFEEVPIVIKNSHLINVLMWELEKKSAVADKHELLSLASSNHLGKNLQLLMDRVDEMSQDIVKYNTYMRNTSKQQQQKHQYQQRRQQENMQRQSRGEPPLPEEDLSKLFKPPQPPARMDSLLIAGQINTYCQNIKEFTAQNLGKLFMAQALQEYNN

Compound: Cl.O=C(CCl)NCc1cc2c(nc1O)CCCC2
- log2 ratio of Biotin-Ahx-Ub-VS probe labelling (ALG13): -0.00624
- log2 ratio of Biotin-Ahx-Ub-VS probe labelling (ATXN3): -0.358
- log2 ratio of Biotin-Ahx-Ub-VS probe labelling (BAP1): -1.87 (active)
- log2 ratio of Biotin-Ahx-Ub-VS probe labelling (EIF3F): 0.116
- log2 ratio of Biotin-Ahx-Ub-VS probe labelling (EIF3H): 0.0749
- log2 ratio of Biotin-Ahx-Ub-VS probe labelling (FAM105A): 0.13
- log2 ratio of Biotin-Ahx-Ub-VS probe labelling (OTUB1): -0.044
- log2 ratio of Biotin-Ahx-Ub-VS probe labelling (OTUD4): -0.437
- log2 ratio of Biotin-Ahx-Ub-VS probe labelling (OTUD5): -0.468
